Compound activity from PubChem BioAssay.
HT1080 IDH1KD tx – qHTS for induction of synthetic lethality in tumor cells producing 2HG: qHTS for the HT-1080-IDH1KD cell line | HT-1080 IDH1 knockdown viability, ATP luminescence, 48 h | Potency, µM (titrated, usually from 46.1 µM), most hits filed as cytotoxic | actives 2% (n = 360,000)
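Assay cells: HT-1080 with IDH1 knockdown, 750 per well, RPMI/5% FBS. Exposure: 48 h at 37 °C following 2 h pre-incubation. Read: CellTiter-Glo luminescence; fitted concentration-response, curve class assigned.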
DT40 TDP1 no CPT – qHTS for Inhibitors of human tyrosyl-DNA phosphodiesterase 1 (TDP1): qHTS in cells in absence of CPT | DT40 Tdp1-/- hTDP1 cells, no CPT, ATP luminescence, 48 h | Potency, µM (titrated, usually from 46.2 µM), hits mostly inhibitors | actives 15% (n = 420,000); also: nearly all actives have a fitted effect of over 55% in size
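Cells were dispensed at 400 per well, compounds added by pin tool, plates incubated ≥48 hr at 37 °C, then CellTiter-Glo added for 30 min at room temperature before luminescence reading. Line: DT40 Tdp1-/- complemented with hTDP1; camptothecin omitted.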
HT1080NT lethal – qHTS for induction of synthetic lethality in tumor cells producing 2HG: qHTS for the HT-1080-NT fibrosarcoma cell line; HT-1080-NT fibrosarcoma viability, CellTiter-Glo ATP luminescence, 48 h; Potency, µM (highest dose often 46.1 µM), hits mostly cytotoxic; actives 1.6% (n = 360,000); AID 686970, 2013;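 also: NT is the 2HG producing partner of a matched IDH1 knockdown line; nearly all actives have a fitted effect of over 55% in size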
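Viability of the 2HG-overproducing fibrosarcoma line after 48 hours of compound exposure at 37 degrees C was determined by luminescence with CellTiter-Glo, and concentration-effect curves were then fitted and categorized.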
ALOX12 inh – Primary qHTS assay for inhibitors of human arachidonate 12S-lipoxygenase (ALOX12): Round 2; Polyunsaturated fatty acid lipoxygenase ALOX12 (Homo sapiens), P18054; actives 1.1% (n = 580,000); Potency, µM (doses to about 108 µM), hits mostly inhibitors; purified 12hLO, xylenol orange hydroperoxide absorbance; AID 1671190, 2021
Target sequence (P18054 whole entry, looked up): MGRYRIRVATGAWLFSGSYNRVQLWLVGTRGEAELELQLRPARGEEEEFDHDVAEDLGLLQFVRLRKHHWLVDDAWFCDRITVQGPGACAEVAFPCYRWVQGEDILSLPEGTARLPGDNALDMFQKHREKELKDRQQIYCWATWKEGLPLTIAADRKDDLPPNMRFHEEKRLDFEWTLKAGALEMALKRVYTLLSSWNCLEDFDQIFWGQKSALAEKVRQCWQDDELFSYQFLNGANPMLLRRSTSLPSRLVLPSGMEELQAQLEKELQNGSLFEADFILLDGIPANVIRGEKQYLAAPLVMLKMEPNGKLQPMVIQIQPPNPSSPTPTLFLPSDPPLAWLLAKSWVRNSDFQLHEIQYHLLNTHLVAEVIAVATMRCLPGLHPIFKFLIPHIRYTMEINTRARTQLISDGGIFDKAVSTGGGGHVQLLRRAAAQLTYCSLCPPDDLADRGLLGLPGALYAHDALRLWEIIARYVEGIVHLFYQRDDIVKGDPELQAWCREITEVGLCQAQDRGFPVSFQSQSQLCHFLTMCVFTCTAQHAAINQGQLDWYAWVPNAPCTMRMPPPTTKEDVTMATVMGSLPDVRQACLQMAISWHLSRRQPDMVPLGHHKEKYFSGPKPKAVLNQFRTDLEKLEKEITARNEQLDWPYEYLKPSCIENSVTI
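Hydroperoxide product was detected by ferrous iron/xylenol orange as the 573 to 405 nm absorbance ratio. Arachidonic acid at 40 uM (final) was turned over for 30 min at room temperature by 150 nM human 12hLO, pH 7.0 Hepes buffer, after 15 min compound preincubation.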
IL-1B inflam inh – qHTS for Inhibitors of Inflammasome Signaling: IL-1-beta AlphaLISA Primary Screen; THP-1 LPS/ATP IL-1B secretion, AlphaLISA, 16 h; active compounds read low; activity change, % at 57.5 µM; actives 4.7% (n = 360,000); AID 743279, 2014; in the data active = activity change below about -50%; inconclusive = mostly about -30% to -49%
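Secreted IL-1B measured by AlphaLISA bead assay after 16 h compound exposure of THP-1 cells; compounds (final up to 57.5 uM) added 1 h before LPS (250 ng/mL) and ATP (1.25 mM) stimulation; lower signal means less secretion.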
TDP1 cell CPT – qHTS for Inhibitors of human tyrosyl-DNA phosphodiesterase 1 (TDP1): qHTS in cells in presence of CPT | chicken DT40 Tdp1-/-;hTDP1 cells + 20 nM CPT, ATP luminescence, 48 h | Potency, µM (doses to about 46.2 µM), hits mostly inhibitors | actives 12% (n = 420,000) | AID 686979, 2013; also: nearly all actives have a fitted effect of over 55% in size
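Chicken DT40 Tdp1-/- cells stably complemented with human TDP1 were seeded at 400 cells/well in medium containing 20 nM camptothecin, exposed to pin-transferred compounds, and grown at 37 °C for at least 48 hr. Viability was read as ATP luminescence.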
A number is an active result; n = inactive; u = inconclusive; x = no result given. The full list was thinned out, with hits kept by preference. Unless noted, calls follow the shape of the dose curve; as a rule, active = well fitted curve in the direction sought with a large enough effect; inconclusive = small, poorly fitted or top-dose-only effect, or another doubt; inactive = no such curve, though single readings can be large; an effect the other way counts as inactive or inconclusive.

SMILES	HT1080 IDH1KD tx	DT40 TDP1 no CPT	HT1080NT lethal	ALOX12 inh	IL-1B inflam inh	TDP1 cell CPT
Cn1c(C(=O)NCCCN2CCOCC2)cc2c(=O)n(C)c3ccccc3c21	n	u	n	n	n	n
CCN(CC)S(=O)(=O)c1ccc(NC(=S)NC(=O)C2CCC2)cc1	n	u	n	n	n	18µM
O=C(O)c1nn(CC(=O)N2CCCCC2)c(=O)c2ccccc12	x	x	x	n	x	x
Cc1ccc(C)c(S(=O)(=O)N2CCCCC2CCNC(=O)C(=O)NCc2ccccc2)c1 (configuration not stated)	u	18µM	u	n	n	23µM
Cc1ccc(CNc2ncnc3c2c(-c2ccccc2)cn3-c2cccc(Cl)c2)cc1	x	18µM	x	n	x	u
Cc1ccc(NC(=O)c2cc(S(=O)(=O)N3CCOCC3)c(Br)s2)cc1	u	u	n	n	n	n
CCc1ccc2c(CN3C(=O)C(=O)N(CC(C)C)C3=O)cc(=O)oc2c1	x	x	x	n	x	x
CCCNC(=O)C1COC2(CCN(C(=O)c3cccc(OC)c3)CC2)N1C(=O)c1ccccc1 (configuration not stated)	x	x	x	n	x	x
Cc1cc(/C=C/c2ccnc3ccccc23)ccc1N	x	20µM	x	x	x	8.9µM
Cc1ccn2cc(-c3cccc(NC(=O)C(C)C)c3)nc2c1	n	29µM	n	n	n	15µM
O=S(=O)(NCCc1csc2nc(-c3ccccc3)nn12)c1ccc(Cl)s1	x	u	x	n	x	n
O=C(Nc1ccccc1)N1CCC2(CC1)Oc1ccccc1C(=O)N2Cc1ccccc1F	x	x	x	n	x	x
Cc1ccc(C(=O)Nc2nc3c(s2)CCCC3)o1	n	u	n	n	n	23.1µM
Cc1ccnc2ccccc12	x	n	x	x	x	n
COc1ccc(C(=O)NCCNc2nc3cc(C)cc(C)c3cc2C#N)cc1	u	u	u	n	n	u
Cc1ccccc1C(=O)NCc1ccc2c(c1)CCN2C(=O)c1ccccc1	x	10µM	x	u	x	13µM
CCN(Cc1ccc(NC(C)=O)cc1)CC1CCCN(CCc2cccc(F)c2)C1 (configuration not stated)	u	u	n	u	n	n
CN(C(=O)c1ccc(S(=O)(=O)c2cccc(Cl)c2)c([N+](=O)[O-])c1)C1CCCCC1	u	5.17µM	u	n	-106.5	3.66µM
CCCC(C)NC(=O)c1ccc(OCc2ccc(Cl)cc2)c(OC)c1 (configuration not stated)	n	8.2µM	n	n	n	u
COc1ccc(Cc2nnc(SCC(=O)Nc3ncc(C)s3)o2)cc1	n	n	n	n	n	n
CCN(Cc1ccccc1)C(=O)c1[nH]c2ccc(OC)cc2c1C	n	u	n	n	u	n
COc1ccc(C(=O)Nc2cccc(NC(=O)c3ccc(OC)c(OC)c3)n2)cc1OC	n	7.3µM	n	n	n	8.2µM
O=c1cc(CSc2n[nH]c(-c3ccccc3)n2)[nH]c2ccccc12	x	25.9µM	x	n	x	25.9µM
CC(C)CN1CC2(CCN(C(=O)c3csnn3)CC2)C1	x	n	x	n	x	n
Cc1c(C(=O)N2CCN(S(=O)(=O)c3cc(F)ccc3F)CC2)oc2ccccc12	n	n	n	n	n	n
SMILES	HT1080 IDH1KD tx	DT40 TDP1 no CPT	HT1080NT lethal	ALOX12 inh	IL-1B inflam inh	TDP1 cell CPT
O=C(COC(=O)c1ccc(O)cc1)Nc1cccc(S(=O)(=O)NC2=NCCCCC2)c1	n	n	n	n	n	n
C#CCn1c(=NC(=O)CSCC(=O)N2CCOCC2)sc2ccccc21	n	u	n	n	n	n
CC(C)(C)C1CCc2nc(NC(=O)COc3ccccc3[N+](=O)[O-])sc2C1 (configuration not stated)	x	u	x	n	x	16µM
C=CCNC(=O)c1cnn2c1NC(=C)C=C2C	x	n	x	x	x	n
CCN(CC)CCn1c2ccccc2c2cnc(N=CN(C)C)c(C#N)c21	u	16µM	u	n	x	16µM
O=C(CN1CCC(C(=O)c2ccc(F)cc2)CC1)Nc1ccccc1	u	n	u	n	n	u
Cc1cc(CN(C)C2CCc3ccccc32)no1 (configuration not stated)	x	x	x	n	x	x
CC(=NNC(=S)Nc1ccccc1)c1ccccn1	u	0.116µM	u	u	u	0.0259µM
CCc1cccc(NC(=O)Nc2ccc3c(c2)N(C)C(=O)c2ccccc2S3)c1	x	23µM	x	u	x	u
COCCn1c(SCc2ccccc2C#N)nnc1-c1ccc(Cl)cc1	x	x	x	n	x	x
CCCC1CCC(c2ccc(C(=O)Oc3ccc(C)nc3)cc2)CC1 (configuration not stated)	x	x	x	n	x	x
O=C(NCCN1CCOCC1)c1ccc2c(c1)N(Cc1c(F)cccc1Cl)C(=O)c1ccccc1S2	n	u	n	n	n	u
CC(C)NCC(O)COC1C2CC3CC(C2)CC1C3 (configuration not stated)	n	n	n	n	n	n
COc1ccc(/C=C/C(=O)OCC(=O)Nc2cccc(S(=O)(=O)NC3=NCCCCC3)c2)cc1	n	n	n	n	-70	n
CCCS(=O)(=O)c1ncc(Cl)c(C(=O)Nc2c(C(=O)Nc3ccccc3)oc3ccccc23)n1	x	2.59µM	x	n	x	2.06µM
Cc1ccccc1-n1c(SCc2ccccn2)nc2n[nH]c(C)c2c1=N	n	16µM	n	n	u	21µM
CS(=O)(=O)N(CC(=O)N1CCN(c2ccccc2F)CC1)c1cc(C(F)(F)F)ccc1Cl	n	16.4µM	n	x	n	u
O=C(c1cc(COc2cccc3cnccc23)on1)N1CCCC(CCCO)C1 (configuration not stated)	u	0.65µM	u	n	u	1.2µM
COc1cc(NC(=O)C2CCN(c3nc4ccccc4nc3C(F)(F)F)CC2)cc(OC)c1	x	26µM	x	n	x	16µM
